# The supplement of paper PMC6555819
# Columns and labels:
# Assay in all cases: PBM binding z-score (relative to random genomic background probes); higher = stronger binding; sequences stand for … in GC…GCGATTGACAGCGTAGAATGAAGG
# [1] = test system: FXR:RXRa (NR concentration 270 nM, RXRa partner concentration 90 nM)
# Method in brief: (§1)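 Regression normalization was applied to scanned fluorescence from custom Agilent 4×180K protein-binding microarrays. Before scanning, arrays were incubated 1 h with ligand-free nuclear receptor dimers, and binding was detected with antibodies against each partner (one per run). Binding z-scores use the random background probes as reference.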
# [2] = test system: LXRa:RXRa (NR concentration 270 nM, RXRa partner concentration 90 nM)
# Method in brief: as §1
# [3] = test system: LXRa homodimer (NR concentration 270 nM)
# Method in brief: as §1
# [4] = test system: LXRb:RXRa (NR concentration 270 nM, RXRa partner concentration 90 nM)
# Method in brief: as §1
# [5] = test system: LXRb homodimer (NR concentration 270 nM)
# Method in brief: as §1
# [6] = test system: PPARa:RXRa (NR concentration 270 nM, RXRa partner concentration 90 nM)
# Method in brief: as §1
# [7] = test system: PPARg:RXRa (NR concentration 180 nM, RXRa partner concentration 90 nM)
# Method in brief: as §1
# [8] = test system: PPARg:RXRa 270nM:90nM, anti-RXR (NR concentration 270 nM, RXRa partner concentration 90 nM)
# Method in brief: as §1
# [9] = test system: PPARg:RXRa 30nM:10nM, anti-RXR (NR concentration 30 nM, RXRa partner concentration 10 nM)
# Method in brief: as §1
# [10] = test system: PPARg:RXRa 90nM:30nM, anti-RXR (NR concentration 90 nM, RXRa partner concentration 30 nM)
# Method in brief: as §1
Sequence,PBM binding z-score [1],PBM binding z-score [2],PBM binding z-score [3],PBM binding z-score [4],PBM binding z-score [5],PBM binding z-score [6],PBM binding z-score [7],PBM binding z-score [8],PBM binding z-score [9],PBM binding z-score [10]
CCTACTGGGCCATCAGATCATTGATATCAACGTT,-0.345,-0.391,-0.0851,-0.263,-0.349,0.662,1.01,1.49,0.163,1.28
CGAACTAGGTCAGAACGGGACAGTGAAGGATGAT,0.777,0.488,-0.316,0.113,-0.487,3.16,5.01,4.15,1.79,3.38
ATCGAAAGGTCGAAGGTTAGTATACCCACCCGAA,4.06,3.5,0.517,3.05,0.649,4.71,4.46,5.12,2.51,4.28
ACTAGCAGGCCAGGTTTGGGTCACTCAAACAAAG,-0.191,-0.164,-0.504,0.269,-0.651,0.985,-0.123,0.025,-0.537,-0.199
CGAACTAGGTCAAAGGTCAAAGTCGAGCCAACCA,8.28,7.41,5.37,7.03,2.53,7.47,14.1,11.4,14.7,14
CCTACTGGGCCAAAAAGGTCATTGTTGCCGATAA,3.25,4.03,2.95,4.03,0.141,4.47,2.62,4.03,1.19,2.96
TCTTGTAGATCAGCAGGTTAAGGAAGCTGGCCAA,0.249,0.362,-0.204,0.224,-0.678,0.814,-0.515,1.47,2.53,2.02
CATACTAGGTCACAGAGGTCAAAGTCCGTGCGTA,6.69,6.83,7.84,6.16,2.94,6.09,8.98,7.72,5.14,7.44
CGACCAAGGTCAAAGGTCAGTGAAGAGATGACGG,8.72,6.8,3.14,6.54,1.18,7.07,11.3,9.46,9.86,10.4
CCTAGCAGGCCAATCTGGTTCACTCAAGGCTTGA,-0.121,0.131,-0.596,-0.16,-0.887,0.0157,-0.419,-0.488,-0.776,-0.865
CAAACTAGGCCACGAAAGGTCAAAGTCGAATGAC,5.14,6.19,5.85,5.69,1.75,6.2,7.45,6.7,4.3,6.62
ATCTCTAGGTAACCAAGTTCAGTCAATGCCGAAC,0.839,1.13,1.15,1.16,0.769,1.56,0.836,0.815,0.185,0.74
ATCTCTAGGTAACAAGTTCAGTGATAGAGAGGAC,0.623,0.613,0.594,0.524,1.01,1.34,1.67,1.87,1.19,1.53
CCTCCGAGGACAGAAGGTCAGAGCTGTCCGCTTT,1.46,1.7,0.408,1.37,-0.149,1.89,-0.0299,0.869,-0.46,0.274
CCAGACAGGTGAGAAGGTGACTCAGCCTCGATTA,0.0148,-0.0121,-0.103,0.201,-0.178,0.868,0.495,0.694,-0.409,0.222
TCTGCTAGGTCAACGAGGGTCAGCTAATCTGCTA,4.68,4.83,0.398,3.04,0.26,4.27,3.36,3.79,2.12,3.02

Sequence,PBM binding z-score [1],PBM binding z-score [2],PBM binding z-score [3],PBM binding z-score [4],PBM binding z-score [5],PBM binding z-score [6],PBM binding z-score [7],PBM binding z-score [8],PBM binding z-score [9],PBM binding z-score [10]
CGAACTAGGTCATCTAGGACAGTGAATACATTGA,4.09,2.49,0.484,2.12,-0.144,4.72,7.33,6.44,3.66,5.7
TCTTGTAGATCAAAGGATAAGAAAGCCGAAGCCT,0.762,0.274,-0.116,-0.287,-0.528,0.671,1.13,3.36,3.43,3.38
GCTTACGAGTCAAAGGTTATAGCATGAATAGAAT,2.49,3,-0.0276,2.72,-0.261,4.52,5.72,6.18,4.17,6.28
CCAGACAGGTAAAAGGTAACTCAGTCTGGTACGC,-0.0774,0.12,-0.25,0.125,-0.535,2.14,3.01,3.82,2.27,3.94
CCTAGTTGGTCAAGAGGTCACACACCGGATATGA,5.19,5.02,3.61,4.58,0.768,5.71,5.69,5.36,3.16,4.81
TCTTGTAGATCAGCAGGTAAAGAAAGCTGGCCAA,0.051,0.0639,-0.443,-0.119,-0.519,0.422,-0.331,0.955,2.5,1.69
TGTCAAAGTTCAAAAGTAACGTAAGTATCCACAC,6.34,6.07,4.09,4.04,2.53,4.83,7.77,6.63,4.65,6.63
CGAAGGAGGGCATGAGTTGATAGCAAATGCCGAT,-0.0276,-0.0888,-0.504,-0.073,-0.785,0.988,1.13,1.1,0.326,0.97
CGTCCAAGGTCAAAGGTCGGTGAAGAGATGACGG,7.72,5.78,1.27,5.08,0.738,7.01,9.09,7.29,6.65,7.6
CAAACTAGGTCACCGGAAGTTCAAAGTCCGCATG,5.16,5.88,4.93,4.26,1.06,5.9,9.18,7.54,5.95,7.54
CCAGCCAGGTGAAAGGTAACTCAGTCTGGTACGC,0.269,0.156,-0.445,0.354,-1.15,3.65,6.97,6.34,5.76,7.61
ATATGTAGGTTGTCGGGTCATTCAGTTTGCGCAT,2.12,2.15,1.45,2.65,0.953,3.6,2.89,3.27,1.09,2.63
CAAACTAGGTCACAGAGGCCAAAGTCCGTGCGTA,4.93,3.79,1.02,2.66,0.0915,5.36,8.81,7.33,5.35,7.09
TTACCAAGGTGAAGGTCCTTGATCCCTCTGTAGA,0.794,0.644,-0.31,1.04,-0.95,1.87,1.33,2.39,0.878,2.03
CCAGACGGGTGAGAAGGTAACTCAGCCTCGATTA,-0.446,-0.488,-0.527,-0.4,-1.08,0.109,0.208,0.0448,-0.616,-0.191
TAGCCTGGGTCATGGGCCAGTATACCACGCGAAC,3.85,2.34,-0.426,2.04,-0.671,4.14,4.11,3.94,1.09,2.53
